# Assay results taken from PubChem BioAssay (EPA / NIEHS).
# Calls of active or inactive are those of the source. The calls were made as follows: active = hit-call score of the fitted dose curve at least 0.9, where 1 is the maximum; inactive = score below 0.9.
# Experiments:
# Conditions in all cases: mRNA level, 48 h; actives raise or lower the signal
# [1] = read-out: adenosine kinase (ADK) gene, ADK (gene 132); assay: LTEA_HepaRG_ADK: Life Technologies and Expression Analysis (LTEA) Assay for adenosine kinase (ADK) gene using HepaRG (AID 2283471)
# How it was run: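 ADK expression quantified by qRT-PCR, normalised to three housekeeping genes, after 48 h exposure of HepaRG cells to eight concentrations (top 100 uM, half-log steps, duplicate, 0.5% DMSO). Up- or down-regulation fitted relative to vehicle.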
# [2] = read-out: Alpha-fetoprotein (AFP) gene, AFP (gene 174); assay: LTEA_HepaRG_AFP: Life Technologies and Expression Analysis (LTEA) Assay for Alpha-fetoprotein (AFP) gene using HepaRG (AID 2283472)
# How it was run: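 HepaRG, single lot; 48 h post-plating -> serum-free induction medium; cpd 8-pt, 100 uM top, half-log, 0.5% DMSO, duplicate, 48 h. RNA -> qRT-PCR AFP, norm ACTB/GAPDH/POLR2A. Bidirectional fit vs DMSO.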
# [3] = read-out: BCL2L11 (gene 10018); assay: LTEA_HepaRG_BCL2L11: Life Technologies and Expression Analysis (LTEA) Assay for Bcl-2 (BCL2L11) gene using HepaRG (AID 2283473)
# How it was run: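 Differentiated human HepaRG cells in serum-free induction medium were exposed in duplicate for 48 h to eight concentrations (top 100 uM, half-log steps, 0.5% DMSO). BCL2L11 mRNA was quantified by TaqMan qRT-PCR, normalized to ACTB/GAPDH/POLR2A, bidirectional fit versus DMSO.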
# [4] = read-out: Apolipoprotein A-V (APOA5) gene, APOA5 (gene 116519); assay: LTEA_HepaRG_APOA5: Life Technologies and Expression Analysis (LTEA) Assay for Apolipoprotein A-V (APOA5) gene using HepaRG (AID 2283474)
# How it was run: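 Differentiated human HepaRG cells were exposed in duplicate for 48 h to eight half-log concentrations from 100 uM in 0.5% DMSO. APOA5 mRNA was quantified by TaqMan qRT-PCR, normalized to ACTB, GAPDH and POLR2A, and fitted bidirectionally against DMSO.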
# [5] = read-out: Apoptosis regulator Bcl-2 (Homo sapiens) (UniProt P10415); assay: LTEA_HepaRG_BCL2: Life Technologies and Expression Analysis (LTEA) Assay for Bcl-2 gene using HepaRG (AID 2283475)
# How it was run: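 HepaRG, plated 48 h then switched to serum-free induction medium; dosed 48 h, 8 conc. (max 100 uM, half-log steps), duplicate, 0.5% DMSO. Lysis in RLT, RNA isolated, TaqMan qRT-PCR for BCL2; ACTB/GAPDH/POLR2A normalisation; bidirectional fit vs DMSO.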
# [6] = read-out: Bcl-2 (BID) gene, BID (gene 637); assay: LTEA_HepaRG_BID: Life Technologies and Expression Analysis (LTEA) Assay for Bcl-2 (BID) gene using HepaRG (AID 2283476)
# How it was run: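 Transcript levels of BID, measured by qRT-PCR and normalized to three housekeeping genes, were fitted bidirectionally against DMSO controls. Cells were HepaRG, dosed 48 h at up to 100 uM.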
# [7] = read-out: Caspase-3 (Homo sapiens) (UniProt P42574); assay: LTEA_HepaRG_CASP3: Life Technologies and Expression Analysis (LTEA) Assay for cysteine-aspartic acid protease (CASP3) using HepaRG (AID 2283477)
# How it was run: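 Differentiated human HepaRG cells in serum-free induction medium were exposed 48 h to 8-point half-log concentrations from 100 uM (0.5% DMSO vehicle). CASP3 mRNA was measured by qRT-PCR, normalised to ACTB, GAPDH and POLR2A, with bidirectional fitting against DMSO.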
# [8] = read-out: Cytochrome P450 (CYP24A1), CYP24A1 (gene 1591); assay: LTEA_HepaRG_CYP24A1: Life Technologies and Expression Analysis (LTEA) Assay for Cytochrome P450 (CYP24A1) using HepaRG (AID 2283478)
# How it was run: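 Differentiated HepaRG cells, pre-cultured 48 h, were exposed in duplicate for 48 h in serum-free induction medium to 8 half-log concentrations (top 100 uM, 0.5% DMSO). CYP24A1 mRNA was quantified by TaqMan qRT-PCR, normalized to ACTB/GAPDH/POLR2A, fitted bidirectionally versus DMSO.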
# [9] = read-out: Cytochrome P450 (CYP1A2), CYP1A2 (gene 1544); assay: LTEA_HepaRG_CYP1A2: Life Technologies and Expression Analysis (LTEA) Assay for Cytochrome P450 (CYP1A2) using HepaRG (AID 2283479)
# How it was run: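 Differentiated human HepaRG cells in serum-free induction medium were exposed in duplicate for 48 h to 8-point half-log concentrations up to 100 uM in 0.5% DMSO. CYP1A2 mRNA measured by qRT-PCR, normalized to ACTB, GAPDH, POLR2A; bidirectional fit vs DMSO.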
# [10] = read-out: cysteine-aspartic acid protease (CASP8), CASP8 (gene 841); assay: LTEA_HepaRG_CASP8: Life Technologies and Expression Analysis (LTEA) Assay for cysteine-aspartic acid protease (CASP8) using HepaRG (AID 2283480)
# How it was run: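 HepaRG, 48 h exposure, duplicate wells; 8 conc, half-log from 100 uM, 0.5% DMSO. Serum-free induction medium. CASP8 mRNA by TaqMan qRT-PCR, norm. ACTB/GAPDH/POLR2A; gain/loss fitted vs DMSO.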
# [11] = read-out: Cytochrome P450 (CYP2B6), CYP2B6 (gene 1555); assay: LTEA_HepaRG_CYP2B6: Life Technologies and Expression Analysis (LTEA) Assay for Cytochrome P450 (CYP2B6) using HepaRG (AID 2283481)
# How it was run: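 Differentiated HepaRG cells, serum-free induction medium, exposed 48 h in duplicate to 8-point half-log concentrations from 100 uM in 0.5% DMSO. CYP2B6 mRNA by qRT-PCR, normalized to ACTB, GAPDH, POLR2A; bidirectional fit versus DMSO.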
# [12] = read-out: Cytochrome P450 2C19 (Homo sapiens) (UniProt P33261); assay: LTEA_HepaRG_CYP2C19: Life Technologies and Expression Analysis (LTEA) Assay for CYP2C19 using HepaRG (AID 2283482)
# How it was run: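 Differentiated human HepaRG cells were exposed for 48 h in serum-free induction medium to 8 concentrations (top 100 uM, half-log steps, 0.5% DMSO). CYP2C19 mRNA was measured by qRT-PCR, normalized to ACTB/GAPDH/POLR2A, and fitted bidirectionally against DMSO.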
# [13] = read-out: CYP2C8 (gene 1558); assay: LTEA_HepaRG_CYP2C8: Life Technologies and Expression Analysis (LTEA) Assay for CYP2C8 using HepaRG (AID 2283483)
# How it was run: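 CYP2C8 mRNA induction or loss, by qRT-PCR normalized to ACTB/GAPDH/POLR2A, is read in HepaRG cells after 48 h treatment. Concentrations run from 100 uM down in half-log dilutions, with 0.5% DMSO as vehicle and baseline.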
# [14] = read-out: CYP2C9 (gene 1559); assay: LTEA_HepaRG_CYP2C9: Life Technologies and Expression Analysis (LTEA) Assay for CYP2C9 using HepaRG (AID 2283484)
# How it was run: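 Cells plated 48 h, switched to serum-free induction medium, then treated in duplicate for 48 h at eight concentrations (max 100 uM, 0.5% DMSO). RNA then analysed by qRT-PCR for CYP2C9; curves fitted in both directions relative to DMSO.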
# [15] = read-out: CYP2E1 (gene 1571); assay: LTEA_HepaRG_CYP2E1: Life Technologies and Expression Analysis (LTEA) Assay for CYP2E1 using HepaRG (AID 2283485)
# How it was run: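 Human liver line HepaRG, plated 48 h, then serum-free induction medium + chemical x 48 h; 8-pt CRC from 100 uM, half-log, 0.5% DMSO, n=2. Readout: CYP2E1 mRNA qRT-PCR vs ACTB/GAPDH/POLR2A; bidirectional fit vs DMSO.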
# [16] = read-out: CYP4A11 (gene 1579); assay: LTEA_HepaRG_CYP4A11: Life Technologies and Expression Analysis (LTEA) Assay for CYP4A11 using HepaRG (AID 2283486)
# How it was run: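 Differentiated HepaRG cells, serum-free induction medium, exposed 48 h in duplicate to 8-point half-log series from 100 uM in 0.5% DMSO. CYP4A11 mRNA measured by qRT-PCR, normalized to ACTB, GAPDH, POLR2A; bidirectional fit versus DMSO.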
# [17] = read-out: Cytochrome P450 3A4 (Homo sapiens) (UniProt P08684); assay: LTEA_HepaRG_CYP3A4: Life Technologies and Expression Analysis (LTEA) Assay for CYP3A4 using HepaRG (AID 2283487)
# How it was run: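 Differentiated HepaRG cells, plated 48 h, then dosed 48 h in serum-free induction medium with 0.5% DMSO, 8 half-log concentrations up to 100 uM, duplicate. CYP3A4 mRNA by qRT-PCR, normalized to ACTB/GAPDH/POLR2A; bidirectional fit versus DMSO.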
# [18] = read-out: DNA damage-inducible transcript 3 (DDIT3), DDIT3 (gene 1649); assay: LTEA_HepaRG_DDIT3: Life Technologies and Expression Analysis (LTEA) Assay for DNA damage-inducible transcript 3 (DDIT3) using HepaRG (AID 2283488)
# How it was run: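 HepaRG plated 48 h, switched to serum-free induction medium, dosed 48 h (100 uM top, half-log, 8 pts, 0.5% DMSO, n=2); RNA isolated; DDIT3 by qRT-PCR; bidirectional curve fit vs DMSO.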
# [19] = read-out: Pro-epidermal growth factor (Homo sapiens) (UniProt P01133); assay: LTEA_HepaRG_EGF: Life Technologies and Expression Analysis (LTEA) Assay for Epidermal growth factor (EGF) using HepaRG (AID 2283489)
# How it was run: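 Differentiated human HepaRG cells, plated 48 h then switched to serum-free induction medium, were exposed for 48 h to test chemicals (8-point half-log series, top 100 uM, 0.5% DMSO). EGF mRNA was quantified by qRT-PCR, normalized to ACTB, GAPDH, POLR2A.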
# [20] = read-out: Early growth response protein 1 (EGR1) transcription factor, EGR1 (gene 1958); assay: LTEA_HepaRG_EGR1: Life Technologies and Expression Analysis (LTEA) Assay for Early growth response protein 1 (EGR1) transcription factor using HepaRG (AID 2283490)
# How it was run: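 Read-out is EGR1 mRNA level by qRT-PCR, normalized to three housekeeping genes and analysed for gain or loss of signal against 0.5% DMSO. Source cells: human HepaRG, treated 48 h at up to 100 uM in half-log dilutions.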
# Sequence of Cytochrome P450 3A4 (Homo sapiens) (P08684 whole entry, looked up): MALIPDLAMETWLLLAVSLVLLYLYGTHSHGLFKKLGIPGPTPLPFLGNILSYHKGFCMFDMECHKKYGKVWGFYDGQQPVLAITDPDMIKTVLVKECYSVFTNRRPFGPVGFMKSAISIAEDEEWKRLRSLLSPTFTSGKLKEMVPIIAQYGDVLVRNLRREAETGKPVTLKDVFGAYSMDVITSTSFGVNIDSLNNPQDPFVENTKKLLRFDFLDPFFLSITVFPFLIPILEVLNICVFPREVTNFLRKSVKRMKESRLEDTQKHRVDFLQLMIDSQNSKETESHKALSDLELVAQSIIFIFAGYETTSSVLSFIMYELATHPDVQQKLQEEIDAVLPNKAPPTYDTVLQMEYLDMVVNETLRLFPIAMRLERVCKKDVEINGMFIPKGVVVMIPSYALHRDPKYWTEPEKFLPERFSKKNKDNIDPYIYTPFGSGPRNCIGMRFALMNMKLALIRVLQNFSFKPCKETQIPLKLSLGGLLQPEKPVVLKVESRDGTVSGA
# Sequence of Cytochrome P450 2C19 (Homo sapiens) (P33261 whole entry, looked up): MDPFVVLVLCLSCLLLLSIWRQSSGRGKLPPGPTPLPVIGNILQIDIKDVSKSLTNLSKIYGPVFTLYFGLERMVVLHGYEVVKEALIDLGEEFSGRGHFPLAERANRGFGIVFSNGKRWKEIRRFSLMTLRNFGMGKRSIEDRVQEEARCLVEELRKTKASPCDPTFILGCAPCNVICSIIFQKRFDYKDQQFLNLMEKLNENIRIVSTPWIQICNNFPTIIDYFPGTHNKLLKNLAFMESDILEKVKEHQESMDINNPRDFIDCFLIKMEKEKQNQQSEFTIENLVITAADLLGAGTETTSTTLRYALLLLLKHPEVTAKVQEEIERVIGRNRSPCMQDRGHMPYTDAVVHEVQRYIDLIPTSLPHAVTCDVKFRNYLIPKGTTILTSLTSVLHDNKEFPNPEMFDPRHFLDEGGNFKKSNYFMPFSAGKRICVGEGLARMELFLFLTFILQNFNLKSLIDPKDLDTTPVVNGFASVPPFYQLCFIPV
# Sequence of Caspase-3 (Homo sapiens) (P42574 whole entry, looked up): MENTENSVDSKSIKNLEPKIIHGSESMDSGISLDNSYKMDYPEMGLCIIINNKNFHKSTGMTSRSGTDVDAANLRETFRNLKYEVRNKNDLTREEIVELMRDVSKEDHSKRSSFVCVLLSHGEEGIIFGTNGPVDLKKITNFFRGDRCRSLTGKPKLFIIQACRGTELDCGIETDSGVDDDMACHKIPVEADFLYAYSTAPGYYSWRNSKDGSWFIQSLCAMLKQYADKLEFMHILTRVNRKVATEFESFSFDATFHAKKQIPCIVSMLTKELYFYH
# Sequence of Apoptosis regulator Bcl-2 (Homo sapiens) (P10415 whole entry, looked up): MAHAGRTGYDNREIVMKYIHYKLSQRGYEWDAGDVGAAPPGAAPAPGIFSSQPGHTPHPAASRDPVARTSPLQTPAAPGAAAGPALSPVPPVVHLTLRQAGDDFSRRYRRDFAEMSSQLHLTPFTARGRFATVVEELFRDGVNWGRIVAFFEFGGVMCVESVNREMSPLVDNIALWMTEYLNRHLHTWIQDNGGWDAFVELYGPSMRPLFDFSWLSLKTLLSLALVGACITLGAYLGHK
smiles,measurement,setting,value
Cc1nc(N(C)C)nc(OC(=O)N(C)C)c1C,outcome,[1],inactive
same,outcome,[2],inactive
same,outcome,[3],inactive
same,outcome,[4],inactive
same,outcome,[5],inactive
same,outcome,[6],inactive
same,outcome,[7],inactive
same,AC50,[8],92400 nM (active)
same,outcome,[9],inactive
same,outcome,[10],inactive
same,AC50,[11],8420 nM (active)
same,AC50,[12],19700 nM (active)
same,AC50,[13],9920 nM (active)
same,outcome,[14],inactive
same,outcome,[15],inactive
same,outcome,[16],inactive
same,AC50,[17],40700 nM (active)
same,outcome,[18],inactive
same,outcome,[19],inactive
same,outcome,[20],inactive
CCOc1nc(C(Cl)(Cl)Cl)ns1,AC50,[1],1060 nM (active)
same,AC50,[2],1770 nM (active)
same,AC50,[3],862 nM (active)
same,AC50,[4],1440 nM (active)
same,AC50,[5],1510 nM (active)
same,AC50,[6],1330 nM (active)
same,AC50,[7],1050 nM (active)
same,AC50,[8],1930 nM (active)
same,AC50,[9],939 nM (active)
same,AC50,[10],1080 nM (active)
same,AC50,[11],1280 nM (active)
same,AC50,[12],14900 nM (active)
same,AC50,[13],1140 nM (active)
same,outcome,[14],inactive
same,outcome,[15],inactive
same,AC50,[16],1120 nM (active)
same,outcome,[17],inactive
same,AC50,[18],1610 nM (active)
same,AC50,[20],1120 nM (active)
COc1cc(Cl)c(OC)cc1Cl,outcome,[1],inactive
same,outcome,[2],inactive
same,outcome,[3],inactive
same,outcome,[4],inactive
same,outcome,[5],inactive
same,outcome,[6],inactive
same,outcome,[7],inactive
same,AC50,[9],50000 nM (active)
same,outcome,[10],inactive
same,AC50,[11],1230 nM (active)
same,outcome,[13],inactive
same,outcome,[14],inactive
same,outcome,[15],inactive
same,outcome,[16],inactive
same,outcome,[17],inactive
same,outcome,[18],inactive
same,outcome,[19],inactive
same,outcome,[20],inactive
COC(=O)NS(=O)(=O)c1ccc(N)cc1,outcome,[1],inactive
same,outcome,[2],inactive
same,outcome,[3],inactive
same,outcome,[4],inactive
same,outcome,[5],inactive
same,outcome,[6],inactive
same,outcome,[7],inactive
same,outcome,[8],inactive
same,outcome,[9],inactive
same,outcome,[10],inactive
same,outcome,[11],inactive
same,outcome,[12],inactive
same,outcome,[13],inactive
same,outcome,[14],inactive
same,outcome,[15],inactive
same,outcome,[16],inactive
same,outcome,[17],inactive
same,outcome,[18],inactive
same,outcome,[19],inactive
same,outcome,[20],inactive
CC(C)N1C(=O)c2ccccc2NS1(=O)=O,outcome,[1],inactive
same,outcome,[2],inactive
same,outcome,[3],inactive
same,outcome,[4],inactive
same,outcome,[5],inactive
same,outcome,[6],inactive
same,outcome,[7],inactive
same,outcome,[8],inactive
same,outcome,[9],inactive
same,outcome,[10],inactive
same,AC50,[11],50000 nM (active)
same,outcome,[12],inactive
same,outcome,[13],inactive
same,outcome,[14],inactive
same,outcome,[15],inactive
same,outcome,[16],inactive
same,outcome,[17],inactive
same,outcome,[18],inactive
same,outcome,[19],inactive
same,outcome,[20],inactive
Nc1cnn(-c2ccccc2)c(=O)c1Cl,outcome,[1],inactive
same,outcome,[2],inactive
same,outcome,[3],inactive
same,outcome,[4],inactive
same,outcome,[5],inactive
same,outcome,[6],inactive
same,outcome,[7],inactive
same,outcome,[8],inactive
same,AC50,[9],80600 nM (active)
same,outcome,[10],inactive
same,AC50,[11],17100 nM (active)
same,outcome,[12],inactive
same,outcome,[13],inactive
same,outcome,[14],inactive
same,AC50,[15],9920 nM (active)
same,outcome,[16],inactive
same,AC50,[17],17600 nM (active)
same,outcome,[18],inactive
same,outcome,[19],inactive
same,outcome,[20],inactive
